Screening data: PubChem, several laboratories
Only some compounds are listed: those with a hit (about 1.9% of all), similar ones and a draw of the others.
KLF5 inhibitor = kruppel-like factor 5 inhibition. DLD-1 KLF5 promoter-luciferase reporter, luminescence. 0.23% of 290,000 active. inhibition, % at 5 µM;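 active = inhibition above a per-plate limit of that plate's mean compound inhibition plus 3 SD, cut at about 60% in these data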;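 note: 0% = DMSO wells and 100% = LY294002 at 200 µM; higher means less KLF5 promoter-driven luciferase light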
Ba/F3 V617F tox = lowers viability of Ba/F3 cells expressing EpoR and JAK2V617F; AID 1446; inhibition, % at 5.6 µM; 1.1% of 220,000 active; ATP luminescence;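 active = inhibition above the campaign mean plus 3 SD over all tested compounds, cut at about 24% in these data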;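 note: cytokine-independent growth of Ba/F3 cells driven by EpoR plus mutant JAK2; 0% = DMSO-treated cells and 100% = JAK inhibitor I control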
IEC-6 tox = kills IEC-6 intestinal cells in KLF5 counter-screen; IEC-6 cytotoxicity, luminescence viability; AID 1825; 0.78% of 290,000 active; inhibition, % at 5 µM; in the data active = inhibition above about 22%;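 note: 0% = plate median of test compound wells and 100% = cytotoxic reference compound wells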
APP transl inh = APP translation inhibition. SH-SY5Y APP 5'UTR-luciferase reporter, luminescence. inhibition, % at 2 µM. 0.82% of 190,000 active. AID 1285;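 active = inhibition above a set limit, derived from the sample mean plus 3 SD, cut at about 45% in these data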
BaF3 tox = reduces parental Ba/F3 cell viability, JAK2V617F counter-screen. CellTiter-Glo ATP luminescence. inhibition, % at 5.6 µM. 1.1% of 220,000 active;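 active = inhibition above a per-campaign cutoff, the mean inhibition of all tested compounds plus 3 SD, cut at about 27% in these data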;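 note: 0% = DMSO wells and 100% = JAK Inhibitor I control wells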
BaF3 tox 2 = parental Ba/F3 viability inhibition for JAK2V617F counter-screen | shares compounds with Ba/F3 V617F tox | inhibition, % at 5.6 µM | CellTiter-Glo luminescence; cells kept alive by added IL-3 | 31% of 580 active | AID 1520;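 active = cell growth inhibition above the hit limit set in the earlier mutant JAK2 cell screen, cut at about 27% in these data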;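 note: plate controls were DMSO-treated cells for no effect and JAK Inhibitor I control wells for full effect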
JAK2V617F confrm = Ba/F3 EpoR-JAK2V617F viability loss, confirmation; shares compounds with Ba/F3 V617F tox; CellTiter-Glo luminescence; inhibition, % at 5.6 µM; 66% of 580 active; AID 1521;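 active = mean inhibition above the hit cutoff derived in the earlier primary screen, cut at about 25% in these data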;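 note: 0% = DMSO-treated cells and 100% = JAK inhibitor I control wells; higher means lower luminescence from reduced cell ATP and viability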
Starred values were filed as active, the others as inactive; · = not tested or not shown.

SMILES | KLF5 inhibitor | Ba/F3 V617F tox | IEC-6 tox | APP transl inh | BaF3 tox | others
CC(C)(C)SCCNS(=O)(=O)c1ccccc1 | -1.8 | 99.4* | 0.2 | 20.8 | -2.4 | BaF3 tox 2=-4.6;JAK2V617F confrm=-11.9
COc1c(Cl)cc(C(=O)NN)cc1Cl | 14.7 | 42.0* | 52.4* | 92.2* | 21.0 | BaF3 tox 2=-5.5;JAK2V617F confrm=-2.0
Cc1cccc(N(Cc2ccccc2)C(=O)CCl)c1 | 5.8 | 56.9* | -2.8 | 22.1 | 3.6 | BaF3 tox 2=2.5;JAK2V617F confrm=97.9*
Cc1ccc(NC(=O)Cn2ncn3c(cc4ccccc43)c2=O)cc1F | -16.5 | · | 5.0 | · | ·
N#CCSc1nc2ccccc2c2nc3ccccc3n12 | -21.8 | 63.1* | 4.8 | 21.0 | 48.7*
Cc1ccccc1Oc1cc(-n2ncc(Cl)c(Cl)c2=O)ncn1 | -20.3 | 33.6* | -5.2 | 94.7* | 9.0 | BaF3 tox 2=100.2*;JAK2V617F confrm=99.7*
Cn1cnc([N+](=O)[O-])c1S(=O)(=O)c1ccc(Cl)cc1 | -1.5 | 26.3* | 11.0 | 10.8 | -1.6 | BaF3 tox 2=0.9;JAK2V617F confrm=68.8*
CNC(=O)c1nnsc1S(=O)c1ccc(Cl)cc1 (centres undefined) | 8.0 | 43.6* | 3.9 | 86.5* | 3.0 | BaF3 tox 2=8.0;JAK2V617F confrm=70.1*
CN(Cc1cn(C)nc1-c1ccc(Oc2ccccc2)cc1)C1CCOC1 (centres undefined) | -13.3 | -0.5 | -1.6 | · | 3.8
Cc1nc2nc3c(c(=O)n2[nH]1)CCC3 | -31.4 | -1.3 | -7.4 | 16.8 | 7.0
CCCc1n(CC(O)COC2CCCCC2)c2ccccc2[n+]1C (centres undefined) | -13.5 | 26.3* | -3.3 | -11.2 | 54.9*
O=S1(=O)C=C(Sc2nc3cc(Cl)ccc3o2)c2ccccc21 | -10.5 | 44.0* | -4.5 | 39.5 | 7.1 | BaF3 tox 2=107.5*;JAK2V617F confrm=99.2*
Cc1cc(C)cc(N(CC(=O)NCC2CCCO2)C(=O)CCC(=O)Nc2cc(C)on2)c1 (centres undefined) | -5.0 | 0.5 | -0.3 | -0.6 | -1.7
O=[N+]([O-])c1ccccc1N/N=C/c1cccc(O)c1O | -93.8 | 61.8* | -10.0 | · | -0.5 | BaF3 tox 2=51.1*;JAK2V617F confrm=96.5*
CCOc1ccc(N2C(=O)CC(Sc3nnnn3-c3ccccc3)C2=O)cc1 (centres undefined) | -17.3 | 32.8* | 1.7 | 38.1 | 2.0 | BaF3 tox 2=-5.8;JAK2V617F confrm=6.8
Cc1cc(C)c(C(=O)Cn2nc(C)c([N+](=O)[O-])c2C)cc1C | -11.0 | -1.0 | -3.2 | 2.7 | 7.2
Cc1ccc(NC(=O)C2CCCCC2)c(O)c1 | -22.5 | 1.3 | 2.4 | -13.1 | 2.6
N#CC1=C2SCC(O)(c3ccccc3)N2C(=O)CC1c1ccccc1F (centres undefined) | 21.3 | 26.6* | 14.9 | -2.9 | 17.5 | BaF3 tox 2=19.8;JAK2V617F confrm=25.2*
COCCOC(=O)C1=C(C)N(c2ccccc2)C(=O)NC1c1cccc([N+](=O)[O-])c1 (centres undefined) | -16.1 | 33.6* | -1.6 | -8.9 | 11.9 | BaF3 tox 2=-2.9;JAK2V617F confrm=9.2
O=C(Cn1cc(C(F)(F)F)ccc1=O)N/N=C/c1cccc(Cl)c1Cl | -7.8 | 1.1 | 4.2 | 2.5 | 4.3
COc1cc(CC(=O)NCc2ccc3c(c2)OCO3)cc(OC)c1OC | -27.6 | -2.0 | -4.5 | -4.6 | 4.9
CCN(CC)CCNC(=O)c1ccc(Cl)c(S(=O)(=O)Nc2ccccc2OC)c1 | 5.4 | 1.1 | 1.6 | -9.2 | 2.2
O=C(Oc1nsnc1N1CCOCC1)N1CCOCC1 | -2.9 | -3.6 | 0.0 | -2.4 | -1.8
Cc1cc(NC(=O)CCC(=O)N(Cc2ccco2)C2(C(=O)NC3CCCCC3)CCN(C)CC2)no1 | -16.7 | -0.2 | 0.9 | 9.3 | 89.0*
COC(=O)CCC(=O)NNC(=O)c1ccc(Br)cc1 | -9.5 | -2.1 | -6.3 | 0.9 | 2.5
SMILES | KLF5 inhibitor | Ba/F3 V617F tox | IEC-6 tox | APP transl inh | BaF3 tox | others
O=C(Nc1nc(=O)c2ccccc2s1)c1ccccc1 | 0.1 | 29.0* | 0.9 | -65.6 | 15.1 | BaF3 tox 2=-2.5;JAK2V617F confrm=-11.6
CCCNC(=O)c1nnsc1S(=O)c1ccc(Cl)cc1 (centres undefined) | 4.8 | 54.8* | 13.9 | 94.5* | -2.6 | BaF3 tox 2=41.6*;JAK2V617F confrm=99.1*
CCn1cc(/C=N\NC(=O)c2ccc3c(c2)c(C)c(C)n3Cc2ccccc2)c(C)n1 | -52.9 | -2.6 | -3.2 | 15.5 | 3.8
CCOC(=O)c1cnc(-c2ccccc2)nc1Oc1ccc(OC)cc1 | -27.2 | 0.3 | 0.3 | 0.9 | 7.1
NC(N)=NN=C1CCCCCCCCCCC1 | 13.1 | 48.9* | -6.0 | · | 21.5 | BaF3 tox 2=29.0*;JAK2V617F confrm=67.6*
COc1cccc(NC(=O)Cc2c(O)c3ccccc3[nH]c2=O)c1 | -29.1 | -2.8 | -2.3 | -13.9 | -2.2
O=C(CSc1nnnn1-c1ccc(F)cc1)c1ccc(O)c(O)c1 | 5.8 | 31.6* | 7.6 | 15.1 | -11.0 | BaF3 tox 2=2.9;JAK2V617F confrm=80.4*
Cc1cc(C)nc(NC(=O)c2ccc([N+](=O)[O-])o2)n1 | -26.4 | 3.3 | 4.3 | 19.7 | 10.0
Cc1cccc(OCC(=O)Nc2cc(C)ccc2O)c1 | -40.1 | 36.6* | 8.1 | 0.8 | 6.3 | BaF3 tox 2=4.8;JAK2V617F confrm=67.3*
CCC(=O)n1nc(-c2ccccc2)nc1N | 9.6 | -3.5 | 2.9 | 16.3 | -0.2
O=C(CCCn1c(=O)c2ccccc2n(Cc2cccc(F)c2)c1=O)NC1CCN(Cc2ccccc2)CC1 | -11.9 | -2.2 | 1.2 | 1.5 | -1.1
Cc1ccc(NC(=S)N(CCCN2CCC(C)CC2)Cc2ccco2)cc1C | -27.5 | 24.5* | -4.4 | 4.9 | 13.9 | BaF3 tox 2=29.4*;JAK2V617F confrm=46.1*
CC(C)CC(NC(N)=O)C(=O)Nc1ccc(Cl)c(Cl)c1 (centres undefined) | -26.9 | -0.3 | -3.5 | -17.3 | 2.6
CC(=O)OCC[n+]1c(C)n(-c2ccccc2)c2ccc(Cl)cc21 | -28.1 | -1.8 | 0.7 | -45.5 | 11.9
O=C(OCC(=O)N(C1CCCCC1)C1CCCCC1)c1ccncc1 | -2.2 | 5.6 | -0.8 | -6.0 | 7.2
COC(=O)c1cn(NC(=O)C2CCC(C)CC2)c(=O)c2ccccc12 (centres undefined) | 24.1 | 4.0 | 6.3 | -14.8 | 3.0
COc1cccc(C(=O)NNC(=O)C(=O)Nc2ccc(OC)cc2OC)c1 | -14.6 | · | 8.7 | · | ·
CCOC(=O)c1c(NC(=O)/C=C/C(=O)O)sc(C)c1-c1ccc(C(C)(C)C)cc1 | -7.0 | 27.6* | -0.1 | -5.3 | 16.6 | BaF3 tox 2=16.1;JAK2V617F confrm=43.0*
Oc1ccc(C=Nc2cccc3ncccc23)c(O)c1 | -21.0 | 51.7* | 18.4 | 11.9 | 16.0 | BaF3 tox 2=-1.6;JAK2V617F confrm=-3.7
COc1ccc(-n2nnnc2SCC(=O)NCCc2ccccc2)cc1OC | -18.4 | -1.3 | -4.5 | -5.5 | 5.9
COc1ccc(C(=O)/C=C/Nc2ccc(S(=O)(=O)Nc3cccc(C(C)=O)c3)cc2)cc1 | 4.5 | 31.4* | -1.0 | 6.5 | 14.5 | BaF3 tox 2=7.6;JAK2V617F confrm=29.9*
O=C1C2C3c4ccccc4C(c4ccccc43)[C@@H]2C(=O)N1c1ccccn1 (some centres undefined) | -1.5 | -2.0 | 4.7 | · | 2.4
COC(=O)C1(C)CN(S(=O)(=O)c2ccc(C)cc2)c2cc(OC)ccc2C1=O (centres undefined) | -8.7 | 2.0 | 6.6 | -7.0 | 3.4
CC(=O)c1sc(-c2ccccc2Cl)nc1C | -3.5 | 1.7 | -6.7 | 0.1 | 5.6
COc1cccc(C2=NOC(C(=O)NCc3ccc(F)cc3)C2)c1 (centres undefined) | -43.1 | -0.7 | -1.2 | -10.4 | 4.2
